In PubChem BioAssay AID1159580 (chemical genetic matrix, 2015):
Several values for one entry are separate records, joined by “and”; a condition that tells them apart may be missing. Equal values may be shown once. Hit rate of the full screen: of about 5,500 compounds, about 2,000 (36%) were called active. Inconclusive results (about 18%) are left out. Rule as the data show it: active = normalized growth mostly below about 0.91 (no sharp cut-off); inconclusive = no clear call, values can overlap the other calls; inactive = mostly above about 0.92. This is one part of the list.

Test: chemical genetic growth profiling, strain panel (AID 1159580);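 also: tested at 20 µM; growth read once vehicle control cultures reached saturation at 30 °C; 1 = growth at the plate median or of vehicle wells; lower values mean less growth of the strain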
Conditions: S. cerevisiae deletion strains, growth OD
[1] = locus YJR075W, strain HOC1, active compounds read low
[2] = locus YPL055C, strain LGE1, active compounds read low

Measured: normalized growth

CO/N=C(/C(=O)N[C@@H]1C(=O)N2C(C(=O)O)=C(CSc3nc(=O)c(O)nn3C)CSC12)c1csc(N)n1 (stereo partly specified)
inactive: locus YAL013W, strain DEP1, active compounds read low 1 | locus YAL040C, strain CLN3, active compounds read low 1 | locus YCL061C, strain MRC1 (second series), active compounds read low 1 | locus YER002W, strain NOP16, active compounds read low 1.01 | locus YGR078C, strain PAC10, active compounds read low 1.01 | [1] 1 | locus YNL175C, strain NOP13, active compounds read low 1.01 | locus YNL197C, strain WHI3, active compounds read low 1.01 | locus YNL224C, strain SQS1, active compounds read low 1 | locus YOR083W, strain WHI5 (second series), active compounds read low 1 | [2] 1.01

CO/N=C(\C(=O)N[C@@H]1C(=O)N2C(C(=O)O)=C(CSc3nc(=O)c(O)nn3C)CS[C@H]12)c1csc(N)n1
active: locus YHR013C, strain ard1, active compounds read low 1.2 [resistant]
inactive: locus YAL021C, strain ccr4, active compounds read low 0.982 | locus YAL026C, strain drs2, active compounds read low 0.974 | locus YAL030W, strain snc1, active compounds read low 0.984 | locus YBL061C, strain skt5, active compounds read low 0.966 | locus YBR009C, strain hhf1, active compounds read low 0.985 | locus YBR021W, strain FUR4, active compounds read low 1.03 | locus YBR023C, strain chs3, active compounds read low 0.979 | locus YBR171W, strain sec66, active compounds read low 0.96 | locus YBR229C, strain ROT2, active compounds read low 0.999 | locus YBR231C, strain swc5, active compounds read low 0.975 | locus YBR279W, strain paf1, active compounds read low 0.959 | locus YCL011C, strain gbp2, active compounds read low 0.958 | locus YCL016C, strain dcc1, active compounds read low 0.976 | locus YCL029C, strain bik1, active compounds read low 0.986 | locus YCL061C, strain MRC1, active compounds read low 0.969 | locus YCL069W, strain vba3, active compounds read low 0.986 | locus YCR088W, strain abp1, active compounds read low 0.962 | locus YDL005C, strain med2, active compounds read low 0.984 | locus YDL035C, strain GPR1, active compounds read low 0.982 | locus YDL040C, strain nat1, active compounds read low 0.973 | locus YDL074C, strain BRE1, active compounds read low 1.03 | locus YDL101C, strain DUN1, active compounds read low 0.996 | locus YDL134C, strain PPH21, active compounds read low 1 | locus YDL185W, strain tfp1, active compounds read low 0.946 | locus YDL192W, strain arf1, active compounds read low 0.984 | locus YDR001C, strain nth1, active compounds read low 0.959 | locus YDR069C, strain doa4, active compounds read low 1 | locus YDR101C, strain arx1, active compounds read low 1.02 | locus YDR137W, strain rgp1, active compounds read low 0.968 | locus YDR159W, strain sac3, active compounds read low 0.921 | locus YDR162C, strain NBP2, active compounds read low 0.97 | locus YDR195W, strain ref2 1.01 | locus YDR297W, strain sur2, active compounds read low 0.98 | locus YDR318W, strain mcm21, active compounds read low 0.982 | locus YDR334W, strain swr1, active compounds read low 0.931 | locus YDR335W, strain msn5, active compounds read low 0.966 | locus YDR388W, active compounds read low 0.981 | locus YDR392W, strain spt3, active compounds read low 0.968 | locus YDR502C, strain sam2, active compounds read low 1.01 | locus YEL003W, strain gim4, active compounds read low 0.972 | locus YEL037C, strain rad23, active compounds read low 0.969 | locus YEL061C, strain CIN8 (second series), active compounds read low 0.947 | locus YEL061C, strain CIN8, active compounds read low 1 | locus YER015W, strain faa2, active compounds read low 0.977 | locus YER016W, strain bim1, active compounds read low 0.976 | locus YER110C, active compounds read low 0.974 | locus YER111C, strain swi4, active compounds read low 0.979 | locus YER155C, strain BEM2 (second series), active compounds read low 0.959 | locus YER155C, strain BEM2, active compounds read low 1.01 | locus YER167W, strain BCK2, active compounds read low 0.988 | locus YFR010W, strain ubp6, active compounds read low 0.959 | locus YGL078C, strain dbp3, active compounds read low 0.992 | locus YGL086W, strain mad1, active compounds read low 1.03 | locus YGL167C, strain pmr1, active compounds read low 0.956 | locus YGL173C, strain kem1, active compounds read low 0.975 | locus YGL227W, strain vid30, active compounds read low 0.977 | locus YGL240W, strain doc1, active compounds read low 0.975 | locus YGL248W, strain PDE1, active compounds read low 1 | locus YGL253W, strain hxk2, active compounds read low 0.981 | locus YGR135W, strain pre9, active compounds read low 0.948 | locus YGR252W, strain gcn5, active compounds read low 1.02 | locus YHR027C, strain rpn1, active compounds read low 0.978 | locus YHR030C, strain SLT2, active compounds read low 0.988 and 1.01 | locus YHR079C, strain IRE1 (second series), active compounds read low 0.966 | locus YHR079C, strain IRE1, active compounds read low 1.01 | locus YHR094C, strain hxt1, active compounds read low 0.976 | locus YHR129C, strain ARP1, active compounds read low 0.992 | locus YHR142W, strain chs7, active compounds read low 0.982 | locus YHR200W, strain rpn10, active compounds read low 0.984 | locus YIL066C, strain RNR3, active compounds read low 1.02 | locus YIL073C, strain SPO22, active compounds read low 0.941 | locus YIL125W, strain kgd1, active compounds read low 0.985 | locus YIR030C, strain dcg1, active compounds read low 0.961 | locus YJL092W, strain hpr5, active compounds read low 0.975 | locus YJL095W, strain BCK1 (second series), active compounds read low 0.966 | locus YJL095W, strain BCK1, active compounds read low 1.02 and 0.999 | locus YJL115W, strain asf1, active compounds read low 0.952 | locus YJL129C, strain trk1, active compounds read low 0.958 | locus YJL134W, strain LCB3, active compounds read low 0.993 | locus YJL154C, strain vps35, active compounds read low 0.954 | locus YJL164C, strain tpk1, active compounds read low 0.992 | locus YJL166W, strain qcr8, active compounds read low 0.981 | locus YJL168C, strain set2, active compounds read low 0.998 | locus YJL187C, strain SWE1 (second series), active compounds read low 1.01 | locus YJR043C, strain POL32, active compounds read low 1.03 | locus YJR066W, strain TOR1, active compounds read low 0.965 | [1] 0.994 | locus YKL009W, strain mrt4, active compounds read low 0.974 | locus YKL068W, active compounds read low 0.974 | locus YKL085W, strain MDH1 (second series), active compounds read low 0.984 | locus YKL085W, strain MDH1, active compounds read low 0.984 | locus YKL160W, strain elf1, active compounds read low 0.968 | locus YKL190W, strain CNB1, active compounds read low 0.992 | locus YKR001C, strain vps1, active compounds read low 0.993 | locus YKR026C, strain gcn3, active compounds read low 0.974 | locus YKR091W, strain srl3, active compounds read low 0.982 | locus YLL001W, strain dnm1, active compounds read low 0.965 | locus YLL026W, active compounds read low 0.986 | locus YLL041C, strain sdh2, active compounds read low 0.949 | locus YLR027C, strain aat2, active compounds read low 0.971 | locus YLR039C, strain RIC1, active compounds read low 0.988 | locus YLR058C, strain SHM2, active compounds read low 0.994 | locus YLR102C, strain apc9, active compounds read low 0.985 | locus YLR113W, strain HOG1, active compounds read low 1.04 | locus YLR221C, strain rsa3, active compounds read low 0.969 | locus YLR258W, strain gsy2, active compounds read low 0.957 | locus YLR262C, strain YPT6 (second series), active compounds read low 0.947 | locus YLR262C, strain YPT6, active compounds read low 0.982 | locus YLR268W, strain sec22, active compounds read low 0.992 | locus YLR320W, strain mms22, active compounds read low 0.97 | locus YLR330W, strain CHS5, active compounds read low 0.983 | locus YLR342W, strain FKS1 (second series), active compounds read low 0.985 | locus YLR342W, strain FKS1, active compounds read low 0.983 | locus YLR357W, strain rsc2, active compounds read low 0.893 | locus YLR370C, strain arc18, active compounds read low 0.971 | locus YLR371W, strain rom2, active compounds read low 0.979 | locus YLR384C, strain iki3, active compounds read low 0.967 | locus YLR418C, strain cdc73, active compounds read low 0.994 | locus YML016C, strain PPZ1, active compounds read low 0.996 | locus YML032C, strain rad52, active compounds read low 1.02 | locus YML120C, strain ndi1, active compounds read low 0.986 | locus YML124C, strain tub3, active compounds read low 0.989 | locus YMR058W, strain fet3, active compounds read low 0.969 | locus YMR078C, strain ctf18, active compounds read low 0.964 | locus YMR125W, strain sto1, active compounds read low 0.958 | locus YMR129W, active compounds read low 0.996 | locus YMR205C, strain PFK2, active compounds read low 0.968 | locus YMR223W, strain ubp8, active compounds read low 0.96 | locus YMR231W, strain pep5, active compounds read low 0.977 | locus YMR263W, strain SAP30, active compounds read low 1.01 | locus YMR307W, strain GAS1, active compounds read low 0.981 | locus YNL067W, strain RPL9B, active compounds read low 1.02 | locus YNL071W, strain lat1, active compounds read low 0.956 | locus YNL183C, strain NPR1, active compounds read low 0.96 | locus YNL209W, strain ssb2, active compounds read low 0.961 | locus YNL233W, strain BNI4, active compounds read low 1.03 | locus YNL248C, strain rpa49, active compounds read low 0.924 | locus YNL250W, strain rad50, active compounds read low 0.951 | locus YNL271C, strain bni1, active compounds read low 0.992 | locus YNL298W, strain CLA4, active compounds read low 0.969 | locus YNL307C, strain MCK1, active compounds read low 0.987 | locus YNL322C, strain KRE1 (second series), active compounds read low 0.978 | locus YNR049C, strain mso1, active compounds read low 0.97 | locus YNR052C, strain pop2, active compounds read low 0.986 | locus YOL006C, strain TOP1, active compounds read low 1.11 | locus YOL012C, strain htz1 0.913 | locus YOL147C, strain pex11, active compounds read low 0.972 | locus YOR001W, strain rrp6, active compounds read low 0.963 | locus YOR061W, strain CKA2, active compounds read low 0.998 | locus YOR069W, strain VPS5, active compounds read low 0.988 | locus YOR070C, strain gyp1, active compounds read low 0.977 | locus YOR080W, strain dia2, active compounds read low 0.971 | locus YOR083W, strain WHI5, active compounds read low 0.981 | locus YOR106W, strain vam3, active compounds read low 0.933 | locus YOR136W, strain idh2, active compounds read low 0.994 | locus YOR144C, strain elg1, active compounds read low 0.993 | locus YOR184W, strain ser1, active compounds read low 0.974 | locus YOR231W, strain MKK1, active compounds read low 1.04 | locus YOR265W, strain rbl2, active compounds read low 0.976 | locus YOR270C, strain vph1, active compounds read low 0.947 | locus YOR290C, strain snf2, active compounds read low 0.962 | locus YOR316C, strain cot1, active compounds read low 0.982 | locus YPL051W, strain arl3, active compounds read low 0.964 | [2] 1.07 | locus YPL078C, strain atp4, active compounds read low 0.991 | locus YPL106C, strain sse1, active compounds read low 0.917 | locus YPL240C, strain hsp82, active compounds read low 0.975 | locus YPL241C, strain CIN2, active compounds read low 0.982 | locus YPL256C, strain CLN2, active compounds read low 1.02 | locus YPR119W, strain clb2, active compounds read low 0.988 | locus YPR141C, strain kar3, active compounds read low 0.995 | locus YPR163C, strain tif3, active compounds read low 0.968 | locus YPR167C, strain met16, active compounds read low 0.976 | strain wtn01, active compounds read low 0.981
